DAX1 inh-1: inhibits human nuclear receptor DAX1; P51843; HEK293 Gal4-DAX1 luciferase reporter, luminescence; hit rate 0.99% among 340,000; inhibition, % at 6.75 µM; AID 504766;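 active = inhibition above the mean over all tested compounds plus 3 SD, cut at about 4.2% in these data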;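 note: 0% = DAX1-transfected cells with DMSO and 100% = empty-vector control cells with DMSO; inhibition shows as a rise in luminescence from relieved DAX1 repression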
hgDAF-12 ag: hgDAF-12 agonism, primary luciferase screen; HEK293 GAL4-hgDAF12 UAS-luciferase reporter, agonist luminescence; normalized to butyrate control; activation, % at 6.8 µM; hit rate 1.8% among 370,000; AID 687014;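 active = activation above a cutoff set at the mean of all screened compounds plus 3 SD, cut at about 10% in these data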;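 note: 0% = DMSO wells and 100% = sodium butyrate wells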
AHR activator: activates the human aryl hydrocarbon receptor; P35869; AHR-responsive luciferase reporter cells, luminescence; activation, % at 5 µM; hit rate 2.5% among 320,000; AID 2796; in the data active = activation above about 47%;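 note: 0% = vehicle wells and 100% = reference agonist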
Target sequence (P35869 whole entry, looked up): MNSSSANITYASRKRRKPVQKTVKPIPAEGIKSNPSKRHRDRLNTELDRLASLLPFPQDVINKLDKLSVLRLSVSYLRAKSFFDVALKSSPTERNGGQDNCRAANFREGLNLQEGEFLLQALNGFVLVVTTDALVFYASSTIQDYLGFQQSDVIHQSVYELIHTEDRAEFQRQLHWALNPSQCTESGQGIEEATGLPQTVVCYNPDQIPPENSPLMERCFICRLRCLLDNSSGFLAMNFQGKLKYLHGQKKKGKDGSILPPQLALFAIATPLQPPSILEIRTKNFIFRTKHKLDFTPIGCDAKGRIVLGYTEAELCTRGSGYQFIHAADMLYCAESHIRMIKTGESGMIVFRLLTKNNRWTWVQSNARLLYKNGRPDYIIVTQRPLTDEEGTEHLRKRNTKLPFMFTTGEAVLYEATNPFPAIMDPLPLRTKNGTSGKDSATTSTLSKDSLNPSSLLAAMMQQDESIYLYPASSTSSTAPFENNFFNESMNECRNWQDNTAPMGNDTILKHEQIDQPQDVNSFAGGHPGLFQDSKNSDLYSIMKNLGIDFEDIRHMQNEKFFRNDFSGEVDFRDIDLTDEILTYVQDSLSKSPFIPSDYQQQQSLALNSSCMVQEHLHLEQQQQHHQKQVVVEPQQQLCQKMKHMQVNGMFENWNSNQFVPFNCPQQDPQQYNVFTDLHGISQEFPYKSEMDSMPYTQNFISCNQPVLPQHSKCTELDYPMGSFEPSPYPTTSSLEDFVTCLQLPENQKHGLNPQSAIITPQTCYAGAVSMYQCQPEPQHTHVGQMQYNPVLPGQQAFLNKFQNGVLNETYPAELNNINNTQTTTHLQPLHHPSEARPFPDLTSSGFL
ssDAF-12 act: S. stercoralis DAF-12 activation, primary screen. hit rate 1% among 370,000. AID 652126. HEK293 ssDAF-12/GRIP1 lit1-tk-luc reporter, luminescence; % of 3 µM dafachronic acid response. activation, % at 6.8 µM;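 active = activation above the mean over all tested compounds plus 3 SD, cut at about 0.9% in these data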;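 note: 0% = DMSO-only wells and 100% = 3 µM delta7-dafachronic acid wells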
DAX1 inh-2: DAX1 (NR0B1) inhibition, primary screen. HEK293T StAR-luciferase reporter, SF-1/DAX-1 repression relief. inhibition, % at 6.8 µM. hit rate 1.1% among 370,000;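 active = inhibition above the mean over all tested compounds plus 3 SD, cut at about 3.6% in these data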;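 note: 0% = DAX-1 cells with DMSO and 100% = cells lacking DAX-1 with DMSO; higher inhibition means more luminescence from relief of DAX-1 repression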
hcDAF12 agonist: activates DAF-12 receptor from parasite H. contortus; HEK293 hcDAF-12 lit1-tk-luc reporter, luminescence; 0% DMSO, 100% Δ7-dafachronic acid; activation, % at 6.8 µM; hit rate 1.4% among 370,000;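 active = activation above the mean of all tested compounds plus 3 SD, cut at about 5.5% in these data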;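 note: 100% = response to 3 µM Δ7-dafachronic acid high control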
DAX1 conf: NR0B1 (human) inhibition, confirmation. AID 652134. hit rate 87% among 2,400. HEK293T StAR-promoter luciferase reporter, SF-1/DAX-1 repression. inhibition, % at 6.8 µM. shares compounds with DAX1 inh-2;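 active = inhibition above the average of every tested compound plus 3 SD, cut at about 3.8% in these data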;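 note: 0% = DAX-1 cells with DMSO and 100% = no DAX-1 control cells with DMSO; active compounds raise luminescence by relieving repression of the StAR reporter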
SF1 AF2mut Luc: nonselective inhibitor or artifact in SF-1 mutant DAX1 counter-screen; AID 652136; hit rate 78% among 2,400; shares compounds with DAX1 inh-2; HEK293 StAR-luciferase, SF-1 AF2 mutant, luminescence; inhibition, % at 6.8 µM;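 active = inhibition above the mean of all tested compounds plus 3 SD, cut at about 3% in these data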;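 note: 0% = DAX-1 transfected cells with DMSO and 100% = cells without DAX-1 with DMSO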
LXR ag: LXR-beta agonism as hcDAF-12 counter-screen; shares compounds with hcDAF12 agonist; activation, % at 6.8 µM; HEK293 Gal4-LXR tk-luc reporter, luminescence, 24 h; normalized: DMSO 0%, positive control 100%; 3,400 tested, under 10 active;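 active = mean percent activation of the reporter above a cutoff set as the average over tested compounds plus their standard deviation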
hcDAF12 conf: confirmation of H. contortus DAF-12 agonists; shares compounds with hcDAF12 agonist; HEK293 hcDAF-12 lit1-tk-luc reporter, luminescence; % of Δ7-dafachronic acid response; activation, % at 6.8 µM; hit rate 61% among 3,400; AID 743032;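 active = mean activation across triplicate tests above the threshold derived from the earlier primary screen, cut at about 5.5% in these data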;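 note: 0% = DMSO only wells and 100% = 3 µM Δ7-dafachronic acid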
Numbers without * were called inactive; nt = no result given. Most compounds without a hit are left out; they make up all but 5.7% or so of the library.

SMILES	DAX1 inh-1	hgDAF-12 ag	AHR activator	ssDAF-12 act	DAX1 inh-2	hcDAF12 agonist	DAX1 conf	SF1 AF2mut Luc	LXR ag	hcDAF12 conf
COc1ccc(-c2csc(NC(CO)c3nc4ccccc4n3CCOCCO)n2)cc1 (stereo not drawn)	-1	4	33	-1	0	0	nt	nt	nt	nt
COc1cc(/C=C/c2nc(-c3ccccc3O)n[nH]2)cc(OC)c1OC	-2	1	9	-2	-1	-3	nt	nt	nt	nt
Cc1ccc(NC(=O)CNC(=O)c2sc3ccccc3c2Cl)nc1	3	6	8	0	4.6*	7.0*	4.8*	3.4*	0	3
CSc1nc(N)n2nc(C)cc2n1	nt	-2	nt	-1	0	0	nt	nt	nt	nt
O=C(CSc1nc2ccccc2c(=O)n1CCCO)Nc1ccc2c(c1)OCCO2	-1	-3	nt	-2	-2	-2	nt	nt	nt	nt
O=C(O)c1cccc(N/N=C/c2cccs2)c1	-5	17*	-11	1.5*	7.2*	13*	14*	6.3*	2	17*
CCCCc1nnc(NC(=O)c2ccc3c(=O)n4c(nc3c2)CCC4)s1	0	2	2	-1	0	-2	nt	nt	nt	nt
CCc1cccc(N=c2c([N+](=O)[O-])nn(-c3ccc(Cl)cc3)n2O)c1	-2	0	24	-2	-2	-1	nt	nt	nt	nt
O=C(/C=C/Nc1ccc(Br)cc1F)c1ccco1	-2	23*	46	1.5*	6.0*	14*	7.7*	0	1	9.9*
Fc1ccc(-c2cn3cc(C(F)(F)F)cc(Cl)c3n2)cc1	4.9*	12*	42	3.7*	6.0*	19*	17*	8.8*	2	22*
Fc1ccc(-c2nnc(-c3ccc4ccccc4c3)o2)cc1	1	20*	nt	2.1*	7.0*	8.0*	11*	5.2*	2	12*
Clc1ccc(OCc2nc(-c3ccncc3)no2)c(Br)c1	4	13*	6	1.2*	5.9*	8.3*	12*	8.5*	1	6.2*
O=C(NCCc1ccccc1)c1ccccc1NC(=O)C1CC=CCC1C(=O)O (stereo not drawn)	0	11*	3	1.2*	4.7*	11*	7.6*	7.5*	0	7.2*
COc1ccccc1NC(CC(=O)c1ccccc1)C(=O)OCC(=O)c1ccc(Br)cc1 (stereo not drawn)	0	23*	18	2.1*	7.8*	20*	8.9*	-1	2	21*
O=C(CSc1nc2ccc(Cl)cc2[nH]1)N1CCN(C(=O)c2ccco2)CC1	-1	1	25	-1	0	1	nt	nt	nt	nt
CCCc1c(C(=O)Nc2cc(C)on2)cnn1-c1ccccc1	-2	0	10	-2	0	-1	nt	nt	nt	nt
O=C(NCc1ccc(F)cc1)c1cc2c(s1)CS(=O)(=O)C2	0	-4	1	0	0	1	nt	nt	nt	nt
COc1ccc(-n2ncc3c(NCC(C)C)ncnc32)cc1	0	11*	-6	1	5.0*	9.8*	13*	4.1*	2	5.7*
N/C(=N\OC(=O)COc1ccccc1Cl)c1ccccn1	0	10	0	1.1*	5.9*	6.9*	12*	8.5*	1	8.0*
CN(C)c1ccc(-c2nc3ccccc3c(=O)[nH]2)cc1	-4	15*	37	1	5.0*	10*	15*	4.5*	2	12*
Cc1ccc(NC(=O)Nc2ccc3c(c2)OCO3)cc1F	0	11*	46	0	7.5*	8.0*	12*	9.6*	1	4
CCc1ccccc1Nc1nc(-c2cccnc2)cs1	-1	8	7	-2	0	-1	nt	nt	nt	nt
Cc1ccc2nc(Cl)c(/C=N/Nc3ccc(C(=O)O)cc3)cc2c1	0	25*	22	3.0*	11*	15*	25*	8.6*	2	16*
COC(=O)c1ccc(-c2nc(-c3cccs3)no2)cc1	1	14*	-6	1.8*	6.8*	6.8*	3	-2	1	4
Cc1nn(-c2ccccc2)cc1/C=N/NC(=O)c1cccs1	1	7	15	0	0	1	nt	nt	nt	nt
SMILES	DAX1 inh-1	hgDAF-12 ag	AHR activator	ssDAF-12 act	DAX1 inh-2	hcDAF12 agonist	DAX1 conf	SF1 AF2mut Luc	LXR ag	hcDAF12 conf
O=C(NCCCN1CCCC1=O)c1ccccc1OCc1ccc(Cl)cc1Cl	0	0	4	-1	-1	-2	nt	nt	nt	nt
O=C(NNc1nc2c(F)cccc2s1)C1COc2ccccc2O1 (stereo not drawn)	0	4	19	1	0	2	nt	nt	nt	nt
COC(=O)c1c(-c2ccc(C)cc2)csc1NC(=O)c1c(-c2ccccc2)noc1C	nt	-5	2	-2	-1	-1	nt	nt	nt	nt
COc1ccccc1NC(CC(=O)c1ccccc1)C(=O)OCC(=O)c1ccc(C)c(C)c1 (stereo not drawn)	3	22*	8	3.3*	7.8*	17*	21*	8.1*	1	12*
CC(=O)c1cccc(S(=O)(=O)N2CCC(C(=O)Oc3ccc(-c4nnco4)cc3)CC2)c1	-1	-2	0	-1	-1	-1	nt	nt	nt	nt
CC(=O)N1CCC(=NNC(=O)c2cc3ccccc3cc2O)CC1	1	1	3	-2	0	0	nt	nt	nt	nt
CC(C)c1cc(C(=O)Nc2ccc3c(c2)OCO3)no1	2	8	40	2.0*	6.4*	12*	16*	7.1*	1	7.9*
O=C(NNS(=O)(=O)c1ccc2ccccc2c1)NC1CCCCC1	-1	-3	-1	-2	0	-2	nt	nt	nt	nt
Cn1cccc1C(=O)NCC1CCCCC1	0	10	8	-1	-1	0	nt	nt	nt	nt
COc1ccc(-c2cn3ccc4ccccc4c3n2)cc1	2	18*	48*	5.2*	7.1*	23*	19*	9.6*	2	23*
Fc1ccc(/C=N/NC2=Nc3cccc4cccc2c34)cc1	3	22*	23	2.2*	5.2*	15*	10*	8.4*	1	11*
COc1ccc(NC(=O)N(O)C2(C#N)CCCCC2)cc1	2	9	nt	0	2	3	nt	nt	nt	nt

Compound activity: PubChem, The Scripps Research Institute Molecular Screening Center
